Experimental data published in PubChem BioAssay (Tox21).
Several values for one entry are separate records, joined by “and”; a condition that tells them apart may be missing. Equal entries are not always repeated. Records with an inconclusive call do not appear. A structure can be active in one record and inactive in another. Activity calls are given as the source filed them. Unless noted, the call rests on the fitted dose curve; in most records, active means well fitted curve in the direction sought with a large enough effect in the repeat runs; inconclusive means weak or mixed curves; inactive means no such curve, though single readings can be large; an effect the other way counts as inactive or inconclusive.

Experiments:
[1] = qHTS assay to identify small molecule agonists of the hypoxia (HIF-1) signaling pathway - cell viability counter screen (AID 1224844; calls by dose curve; further: nearly all actives have a fitted effect of over 50% in size)
Outline: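 HRE-bla ME-180; 0.5% dFBS; cpd 17 h, 37C, 5% CO2; CellTiter-Glo lum., 30 min RT, post-FRET read, same wells.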

[2] = qHTS assay to identify small molecule agonists of H2AX (AID 1224845; active means well fitted activation curve with a large enough effect in the signal ratio in the repeat runs, not every such curve was filed as active; the % refers to the signal ratio)
Outline: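 Phospho-H2AX Ser139 measured by HTRF (ex 320 nm; em 665 and 620 nm) after 24 hr antibody incubation. Compounds, 15 concentrations, 0.76% DMSO, were applied to CHO-K1 cells for 3hr at 37C before lysis.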

[3] = qHTS assay to identify small molecule agonists of the hypoxia (HIF-1) signaling pathway (AID 1224846; active means well fitted activation curve with a large enough effect in the signal ratio in the repeat runs, not every such curve was filed as active; the % refers to the signal ratio)
Outline: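 Reporter induction in HRE-bla ME-180 cells is taken as agonism: cells sit 5 hrs after plating, receive compounds or DMSO only, incubate 17 hrs at 37C under 5% CO2, and are loaded with CCF4-AM for beta-lactamase FRET measurement.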

[4] = qHTS assay to identify small molecule agonists of H2AX - cell viability counter screen (AID 1224847; calls by dose curve; further: top concentration of the series differs between compounds; nearly all actives have a fitted effect of over 30% in size)
Outline: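 Quantitative HTS viability measurement: CHO-K1 wild-type cells in serum (10% FBS) medium, short 3 hr drug exposure at 37C with 0.76% DMSO, CellTiter-Glo luminescent detection.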

[5] = qHTS assay to identify small molecule antagonists of the estrogen related receptor (ERR) signaling pathway from Tox21 library (AID 1224848); further: nearly all actives have a fitted effect of over 50% in size
Outline: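 ERR cell line, 2,000 cells/well. 6 h settle, then compound (DMSO) added; 18 h at 37 C; ONE-Glo luminescence after 30 min RT.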

[6] = qHTS RealTime-Glo MT Cell Viability Assay in HepG2 cells - 24 hour (AID 1224867); further: nearly all actives have a fitted effect of over 50% in size
Outline: (§1)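 Compound treatment began 5 h after plating HepG2 cells (600/well) with NanoLuc luciferase and prosubstrate. Plates stayed at 37 C for 40 h; luminescence was captured at six time points, 0 h through 40 h.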

[7] = qHTS RealTime-Glo MT Cell Viability Assay in HEK293 cells - 32 hour (AID 1224868); further: nearly all actives have a fitted effect of over 50% in size; further: potency means the concentration at half of the fitted maximal effect
Outline: (§2)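 Quantitative high-throughput screen of the Tox21 10K library in HEK293: cells and RealTime-Glo reagents plated together, compound added at 5 h, luminescence monitored through 40 h at 37 C.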

[8] = qHTS RealTime-Glo MT Cell Viability Assay in HepG2 cells - 40 hour (AID 1224870); further: nearly all actives have a fitted effect of over 50% in size
Outline: (§3)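 Real-time viability: cells seeded at 600 per well together with NanoLuc and cell-permeant prosubstrate, compounds added after 5 h incubation. Luminescence tracked at 0, 8, 16, 24, 32 and 40 h of exposure.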

[9] = A CellTox Green Cytotoxicity Assay to monitor cytotoxicity in HEK293 cells - 40 hour (AID 1224871); further: nearly all actives have a fitted effect of over 45% in size
Outline: (§4)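 Tox21 screen in HEK293: membrane-impermeant cyanine dye fluoresces on binding dead-cell DNA; compound pinned 5 h post-seeding, plates held at 37 C, signal read repeatedly through 40 h.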

[10] = qHTS RealTime-Glo MT Cell Viability Assay in HEK293 cells - 16 hour (AID 1224872)
Outline: as §2

[11] = qHTS RealTime-Glo MT Cell Viability Assay in HepG2 cells - 8 hour (AID 1224873); further: nearly all actives have a fitted effect of over 55% in size; further: potency means the concentration at half of the fitted maximal effect
Outline: as §3

[12] = qHTS RealTime-Glo MT Cell Viability Assay in HEK293 cells - 40 hour (AID 1224874); conditions: RealTime-Glo luminescence; max response: stronger effect = lower value; further: nearly all actives have a fitted effect of over 50% in size; further: potency means the concentration at half of the fitted maximal effect
Outline: (§5)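 HEK293 + NanoLuc + prosubstrate, 600 cells/well; 5 h, 37 C/5% CO2; compound 23 nL in DMSO by pintool; 37 C; luminescence read at 0, 8, 16, 24, 32 and 40 h time points.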

[13] = A CellTox Green Cytotoxicity Assay to monitor cytotoxicity in HEK293 cells - 24 hour (AID 1224875); further: series mostly up to about 77 µM; nearly all actives have a fitted effect of over 45% in size
Outline: as §4

[14] = A CellTox Green Cytotoxicity Assay to monitor cytotoxicity in HepG2 cells - 16 hour (AID 1224876); further: nearly all actives have a fitted effect of over 45% in size
Outline: (§6)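 Measurements at 0, 8, 16, 24, 32 and 40 h of treatment captured CellTox Green fluorescence in HepG2 cells that had been co-plated with reagent and preincubated 5 h at 37 C/5% CO2.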

[15] = qHTS RealTime-Glo MT Cell Viability Assay in HepG2 cells - 32 hour (AID 1224877); further: nearly all actives have a fitted effect of over 55% in size
Outline: as §1

[16] = A CellTox Green Cytotoxicity Assay to monitor cytotoxicity in HepG2 cells - 24 hour (AID 1224878); further: nearly all actives have a fitted effect of over 45% in size; further: potency means the concentration at half of the fitted maximal effect
Outline: as §6

[17] = A CellTox Green Cytotoxicity Assay to monitor cytotoxicity in HepG2 cells - 40 hour (AID 1224879); further: nearly all actives have a fitted effect of over 40% in size; further: potency means the concentration at half of the fitted maximal effect
Outline: as §6

[18] = qHTS RealTime-Glo MT Cell Viability Assay in HEK293 cells - 0 hour (AID 1224880)
Outline: as §5

[19] = A CellTox Green Cytotoxicity Assay to monitor cytotoxicity in HEK293 cells - 32 hour (AID 1224881); further: nearly all actives have a fitted effect of over 40% in size
Outline: as §4

[20] = A CellTox Green Cytotoxicity Assay to monitor cytotoxicity in HEK293 cells - 0 hour (AID 1224869); further: nearly all actives have a fitted effect of over 50% in size
Outline: as §4
On the % scale 0 is the no-effect control and ±100 the full control effect.

CC(C)CC(=O)CC(C)CC(C)C (centres undefined)
inactive: outcome [1] | outcome [2] | outcome [3] | outcome [4] | outcome [5] | Potency [6] | outcome [8] | Potency [9] | Potency [10] | Potency [11] | max response [12] 0.688% | Potency [13] | outcome [14] | outcome [15] | Potency [16] | Potency [17] | outcome [18] | Potency [19]
inactive and 17.4 µM (active): Potency [7]
active: Potency [12] 15.5 µM

CC(C)c1cccc(C(C)C)c1
inactive: outcome [1] | outcome [2] | outcome [3] | outcome [4] | outcome [5] | Potency [6] | outcome [8] | Potency [9] | Potency [10] | Potency [11] | max response [12] 2.88% and 7.17% | Potency [13] | outcome [14] | outcome [15] | Potency [16] | Potency [17] | outcome [18] | Potency [19]

O=C(O)Cn1c(=O)n(Cc2ccc(Br)cc2F)c(=O)c2ccc(Cl)cc21
active: Potency [11] 21.9 µM and 8.49 µM
inactive: outcome [1] | outcome [2] | outcome [3] | outcome [4] | outcome [5] | outcome [20] | outcome [8] | Potency [9] | Potency [10] | Potency [13] | outcome [14] | Potency [16] | Potency [17] | outcome [18] | Potency [19]

COc1ccc(OC)cc1
inactive: outcome [1] | outcome [2] | outcome [3] | outcome [4] | outcome [5] | Potency [6] | Potency [7] | outcome [20] | outcome [8] | Potency [9] | Potency [10] | Potency [11] | max response [12] 5.27% and 14.7% | Potency [13] | outcome [14] | outcome [15] | Potency [16] | Potency [17] | outcome [18] | Potency [19]

Cc1ccc(S(=O)(=O)N=C=O)cc1
inactive: outcome [1] | outcome [2] | outcome [3] | outcome [4] | outcome [5] | outcome [20] | outcome [8] | Potency [9] | Potency [10] | Potency [11] | max response [12] 0.611% and -0.578% | Potency [13] | outcome [14] | outcome [15] | Potency [16] | Potency [17] | outcome [18] | Potency [19]

Cc1ccc2ncccc2c1
inactive: outcome [1] | outcome [2] | outcome [3] | outcome [4] | outcome [5] | Potency [6] | Potency [7] | outcome [20] | outcome [8] | Potency [9] | Potency [10] | Potency [11] | max response [12] 0.634% and 3.71% | Potency [13] | outcome [14] | outcome [15] | Potency [16] | Potency [17] | outcome [18] | Potency [19]

CCOCC(=O)O
inactive: outcome [1] | outcome [2] | outcome [3] | outcome [4] | outcome [5] | Potency [7] | outcome [20] | outcome [8] | Potency [9] | Potency [10] | Potency [11] | max response [12] -1.6% and 8.63% | Potency [13] | outcome [14] | outcome [15] | Potency [16] | Potency [17] | outcome [18] | Potency [19]

OCc1ccccc1
inactive: outcome [1] | outcome [2] | outcome [3] | outcome [4] | outcome [5] | Potency [6] | Potency [7] | outcome [8] | Potency [9] | Potency [10] | Potency [11] | max response [12] -3.29% and 13.4% | Potency [13] | outcome [14] | outcome [15] | Potency [16] | outcome [18] | Potency [19]

O=C(O)CCCCCCCCC(=O)O
inactive: outcome [1] | outcome [2] | outcome [3] | outcome [4] | outcome [5] | Potency [7] | outcome [8] | Potency [9] | Potency [10] | Potency [11] | max response [12] 1.05% and 1.59% | Potency [13] | outcome [14] | outcome [15] | Potency [16] | Potency [17] | outcome [18] | Potency [19]

CCCCC(C=O)CC (centres undefined)
inactive: outcome [1] | outcome [2] | outcome [3] | outcome [4] | Potency [6] | Potency [7] | outcome [20] | outcome [8] | Potency [9] | Potency [10] | Potency [11] | max response [12] -0.352% and 2.13% | Potency [13] | outcome [14] | outcome [15] | outcome [18] | Potency [19]
inactive and 14.6 µM (active): Potency [16] | Potency [17]

O=S(=O)(O)c1ccccc1
inactive: outcome [1] | outcome [2] | outcome [3] | outcome [4] | outcome [5] | Potency [6] | Potency [7] | outcome [20] | outcome [8] | Potency [9] | Potency [10] | Potency [11] | max response [12] 0.0472% and -6.62% | Potency [13] | outcome [14] | outcome [15] | Potency [16] | Potency [17] | outcome [18] | Potency [19]

CCCOC(=O)c1ccccc1
inactive: outcome [1] | outcome [2] | outcome [3] | outcome [4] | outcome [5] | Potency [6] | Potency [7] | outcome [8] | Potency [9] | Potency [10] | Potency [11] | max response [12] 4.73% and -2.32% | Potency [13] | outcome [14] | outcome [15] | Potency [16] | Potency [17] | outcome [18] | Potency [19]

Nc1nc(N)nc(-c2ccccc2)n1
inactive: outcome [1] | outcome [2] | outcome [3] | outcome [4] | Potency [6] | Potency [7] | outcome [20] | outcome [8] | Potency [9] | Potency [10] | Potency [11] | max response [12] -23.1% and 0.641% | Potency [13] | outcome [14] | outcome [15] | Potency [16] | Potency [17] | outcome [18] | Potency [19]

C=CC(=O)OCCC(=O)O
inactive: outcome [1] | outcome [2] | outcome [3] | outcome [4] | outcome [5] | Potency [6] | Potency [7] | outcome [20] | outcome [8] | Potency [9] | Potency [10] | Potency [11] | max response [12] -1.71% and -0.811% | Potency [13] | outcome [14] | outcome [15] | Potency [16] | Potency [17] | outcome [18] | Potency [19]
